This is an account of results in publication PMC10313831, “ssDNA accessibility of Rad51 is regulated by orchestrating multiple RPA dynamics”.

This assay deals with RPA (Rfa1-Rfa2-Rfa3) (Saccharomyces cerevisiae, UniProt P22336;P26754;P26755 1-621;1-273;1-122). Kind of assay: EMSA; 10 nM RPA, 150 mM KCl; 20 mM Tris-HCl pH 7.5, 150 mM KCl (15 mM in Supp. Fig. 1b), 1 mM DTT, 100 ug/mL BSA, 5 nM ssDNA, 30 C 10 min; 4% native gel in 0.2x TBE; high values mean tight binding. As to conditions: protein: recombinant; copies: 1;1;1; label: 5'-32P; ssDNA. (In general: In EMSA bound probe runs differently from free probe, usually more slowly.)
RPA (Rfa1-Rfa2-Rfa3), sequence (P22336 whole entry, chain 1 of 3): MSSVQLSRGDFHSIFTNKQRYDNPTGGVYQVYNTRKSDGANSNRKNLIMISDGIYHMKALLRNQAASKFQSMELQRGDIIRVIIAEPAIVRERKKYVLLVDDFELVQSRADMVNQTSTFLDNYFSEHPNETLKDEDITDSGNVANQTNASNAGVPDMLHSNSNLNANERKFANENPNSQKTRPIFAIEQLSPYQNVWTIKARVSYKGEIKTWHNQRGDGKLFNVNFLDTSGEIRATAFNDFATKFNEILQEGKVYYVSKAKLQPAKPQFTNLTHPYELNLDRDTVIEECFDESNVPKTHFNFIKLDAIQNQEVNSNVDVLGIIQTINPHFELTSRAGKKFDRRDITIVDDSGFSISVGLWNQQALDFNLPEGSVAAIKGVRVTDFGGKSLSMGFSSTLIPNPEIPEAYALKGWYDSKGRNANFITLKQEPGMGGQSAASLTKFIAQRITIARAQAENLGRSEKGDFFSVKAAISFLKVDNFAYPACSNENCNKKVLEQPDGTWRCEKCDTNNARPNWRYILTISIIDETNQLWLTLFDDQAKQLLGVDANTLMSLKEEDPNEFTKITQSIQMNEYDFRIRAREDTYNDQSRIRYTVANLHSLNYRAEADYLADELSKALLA
RPA (Rfa1-Rfa2-Rfa3), sequence (P26754 whole entry, chain 2 of 3): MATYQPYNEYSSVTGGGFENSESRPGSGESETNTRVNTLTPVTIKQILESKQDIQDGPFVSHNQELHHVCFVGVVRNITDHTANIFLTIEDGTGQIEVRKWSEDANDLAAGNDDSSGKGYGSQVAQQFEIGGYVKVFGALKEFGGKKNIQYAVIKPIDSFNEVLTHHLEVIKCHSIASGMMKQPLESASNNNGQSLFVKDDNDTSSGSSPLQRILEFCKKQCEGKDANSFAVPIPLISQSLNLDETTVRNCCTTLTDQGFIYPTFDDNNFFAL
RPA (Rfa1-Rfa2-Rfa3), sequence (P26755 whole entry, chain 3 of 3): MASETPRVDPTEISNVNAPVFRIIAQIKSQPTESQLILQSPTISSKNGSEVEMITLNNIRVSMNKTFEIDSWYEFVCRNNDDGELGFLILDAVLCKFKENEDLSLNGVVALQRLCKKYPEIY
Take TTTTTTTTTT: the binding signal was 1.24 % bound.
The result for TTTTTTTTTTTTTT reads 3.33 ± 2.59 % bound; that for TTTTTTTTTTTTTTTTTT, 39.7 % bound.
